Screens (PubChem BioAssay)
RECQ1 helicase = qHTS Assay for Inhibitors of RecQ-Like Dna Helicase 1 (RECQ1); RECQ1 DNA unwinding, red fluorescence kinetic read; Potency, µM (titrated, usually from 57.3 µM), inactives show at the top dose activity, negative = inhibition, usual class: inhibitors; hit rate 0.54% among 240,000; ATP-dependent DNA helicase Q1 (Homo sapiens), P46063;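 also: plate controls were vehicle for no effect and no enzyme for full effect; nearly all actives have a fitted effect of over 30% in size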
Target sequence (P46063 whole entry, looked up): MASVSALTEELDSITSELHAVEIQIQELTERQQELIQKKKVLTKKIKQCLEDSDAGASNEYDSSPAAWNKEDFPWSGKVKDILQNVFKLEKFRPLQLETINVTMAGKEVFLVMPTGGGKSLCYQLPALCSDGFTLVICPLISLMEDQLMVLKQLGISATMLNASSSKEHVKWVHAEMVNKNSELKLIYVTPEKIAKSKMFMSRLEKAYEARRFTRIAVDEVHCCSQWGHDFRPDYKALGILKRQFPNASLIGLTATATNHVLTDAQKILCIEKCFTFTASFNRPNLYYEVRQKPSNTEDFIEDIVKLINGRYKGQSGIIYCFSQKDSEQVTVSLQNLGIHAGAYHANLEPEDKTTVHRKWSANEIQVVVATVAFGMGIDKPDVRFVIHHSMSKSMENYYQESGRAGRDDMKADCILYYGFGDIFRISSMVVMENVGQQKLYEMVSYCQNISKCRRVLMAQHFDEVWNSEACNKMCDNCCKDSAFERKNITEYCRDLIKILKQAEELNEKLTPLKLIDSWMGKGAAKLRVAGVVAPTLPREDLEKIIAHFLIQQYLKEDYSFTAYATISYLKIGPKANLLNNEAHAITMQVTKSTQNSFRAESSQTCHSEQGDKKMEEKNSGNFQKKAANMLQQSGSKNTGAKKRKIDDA
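RECQ1T1 50 nM; forked duplex (20 bp + 30-nt ss tails) 200 nM, ATP 2 mM final; pH 8.0, 2 mM MgCl2, 2.5 ug/ml poly(dI-dC); 15 min compound preincubation; discontinuous kinetic read over 2 h at RT.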
FEN1 inh-1 = qHTS Assay for the Inhibitors of Human Flap endonuclease 1 (FEN1) | P39748 | Recombinant FEN1 flap cleavage, fluorescence, 15 min | Potency, µM (highest dose often 114 µM), inactives show at the top dose activity change, negative = inhibition, most hits filed as inhibitors | hit rate 0.35% among 390,000 | AID 588795, 2011; also: % is scaled to controls: 0 for no effect and ±100 for the full control effect; nearly all actives have a fitted effect of over 65% in size
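In this screen, 50 nM flap DNA substrate was added to 10 nM FEN1 pretreated with compound for 15 min at room temperature; cleavage was followed with reads at 0 and 15 min, and Hill fitting gave concentration–response parameters.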
TDP1 inh = qHTS Assay for Inhibitors of Tyrosyl-DNA Phosphodiesterase (TDP1); hit rate 0.28% among 350,000; recombinant TDP1, AlphaScreen DNA substrate cleavage; Potency, µM (series often up to 130 µM), for the others: top-dose activity change, negative = inhibition, most hits filed as inhibitors; Tyrosyl-DNA phosphodiesterase 1 (Homo sapiens), Q9NUW8; also: % is scaled to controls: 0 for no effect and ±100 for the full control effect; nearly all actives have a fitted effect of over 40% in size
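Enzyme-compound mixtures sat 15 min at room temperature, followed by a 5 min reaction with 15 nM final substrate and 10 min with AlphaScreen beads. Recombinant human Tdp1 was used at 1 nM final.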
APEX1 inh = qHTS Assay for Inhibitors of the Human Apurinic/apyrimidinic Endonuclease 1 (APE1). AID 2517, 2012. recombinant APE1, TAMRA/BHQ-2 abasic DNA cleavage fluorescence. Potency, µM (highest dose often 65.8 µM), inactives show at the top dose activity change, negative = inhibition, usual class: inhibitors. hit rate 0.35% among 350,000;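 also: plate controls were vehicle for no effect and reference inhibitor for full effect; nearly all actives have a fitted effect of over 55% in size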
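Compound pre-exposure to 0.75 nM APE1, 15 min at ambient temperature. Reaction initiated with 50 nM TAMRA/BHQ-2 THF substrate, read immediately in kinetic mode, 525 nm excitation, 598 nm emission.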
BLM helicase inh = qHTS Assay for Inhibitors of Bloom's syndrome helicase (BLM) | RecQ-like DNA helicase BLM (Homo sapiens), P54132 | hit rate 0.2% among 350,000 | Potency, µM (series often up to 56.1 µM), inactives show top-dose activity change, negative = inhibition, hits mostly inhibitors | recombinant BLM DNA unwinding, fluorescence dequenching;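 also: plate controls were vehicle for no effect and no enzyme for full effect; nearly all actives have a fitted effect of over 35% in size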
FEN1 inh-2 = qHTS Assay for the Inhibitors of FEN1: Confirmatory Assay for Cherry-picked Compounds; FEN1 flap cleavage, TAMRA/BHQ2 fluorogenic DNA substrate; shares compounds with FEN1 inh-1; Potency, µM, hits mostly inhibitors; hit rate 79% among 880; also: nearly all actives have a fitted effect of over 60% in size
Numbers without * were called inactive; i = inactive; ? = inconclusive; nt = no result shown; [ ] = another dose, or the depositor's remark. Rows were chosen to be rich in hits. Some 0.92% of all compounds tested hit in one or more screens of this group. Calls follow the shape of the dose curve; as a rule, active = well fitted curve in the direction sought with a large enough effect; inconclusive = small, poorly fitted or top-dose-only effect, or another doubt; inactive = no such curve, though single readings can be large; an effect the other way counts as inactive or inconclusive. Potency is read from the fitted curve at half-maximal effect.

SMILES	RECQ1 helicase	FEN1 inh-1	TDP1 inh	APEX1 inh	BLM helicase inh	FEN1 inh-2
C=NC(C(=O)NC1C(=O)N2C1SC(C)(C)C2C(=O)O)c1ccccc1 (configuration not stated)	i	nt	3%	nt	5%	nt
OC1CCCN(Cc2ccc3ccc4cccc5ccc2c3c45)C1 (configuration not stated)	34%	56µM*	6%	?	188%	43*
CCOc1ccc(CNC(=O)C2CCN(c3nnc(C)c4c(C)n(-c5ccc(C)cc5)nc34)CC2)cc1	nt	?	?	-3%	-17%	?
O=C(O)CN1C(=O)/C(=C/C=C/c2ccccc2)SC1=S	-8%	-1%	0%	-3%	-3%	nt
COc1ccc(C2/C=C\CN(S(=O)(=O)CC34CCC(CC3=O)C4(C)C)CC(=O)N2Cc2ccc(F)cc2)cc1 (configuration not stated)	-11%	5%	7%	-2%	-10%	nt
CC(=O)Nc1ccc(NC(=O)CN(c2ccc(C34CC5CC(CC(C5)C3)C4)cc2)S(C)(=O)=O)cc1	i	-17%	8%	4%	-13%	nt
CC(=O)OCC1=C(C(=O)O)N2C(=O)C(NC(=O)CC(C)c3ccccc3)C2SC1 (configuration not stated)	nt	-9%	-6%	-3%	nt	nt
CCN(CC)CCCNc1nc2ccccc2c2nc(-c3ccncc3)nn12	nt	45µM*	nt	-16%	209%	21*
CN(C)CCNc1cc(N2CCN(C)CC2)ncn1	nt	-1%	nt	nt	nt	nt
Cc1noc(Cn2c(=O)c3ccccc3n(CC(=O)Nc3cccc(Cl)c3C)c2=O)n1	nt	-9%	6%	nt	-4%	nt
Cc1sc(NC(=O)CSc2nc(O)cc(=O)[nH]2)nc1-c1ccccc1	i	50µM*	6%	2%	?	67*
Cc1cccc(NC(=O)COC(=O)c2ccc([N+](=O)[O-])o2)c1C	i	?	-2%	?	-3%	21*
Cc1csc2c1c(=O)n(O)c(=O)n2Cc1ccccc1	nt	nt	nt	nt	nt	0.11*
C#CCCCO/N=C1/C[C@@H](O)[C@@H](O)[C@@H]2[C@@H]3C(=O)N(Cc4ccc5c(c4)OCO5)C(=O)[C@H]3CC[C@H]12	i[11.5 µM]	nt	4%[21 µM]	23%[12.4 µM]	-4%[12.4 µM]	nt
COc1ccc(CNc2ncnc3c2[nH]c2cc(OC)c(OC)cc23)cc1	-29%	35µM*	nt	-7%	?	30*
CN(CCC#N)C(=O)COC(=O)c1c2c(nc3ccccc13)/C(=C\c1ccco1)CC2	nt	50µM*	nt	nt	nt	67*
N#Cc1cccc(OC2=NS(=O)(=O)c3ccccc32)c1	nt	nt	2%	nt	nt	nt
Cc1ccc(S(=O)(=O)N[C@H]2COC(=O)C/C=C\[C@@H](C)COC(=O)C/C=C\[C@@H]2C)cc1	3%[11.5 µM]	nt	8%[21 µM]	?	-4%[12.4 µM]	nt
CN(C)S(=O)(=O)c1cccc(NC(=O)COC(=O)c2ccc([N+](=O)[O-])o2)c1	-6%	50µM*	4%	-3%	3%	19*
O=C(O)CCCCCNC(=O)CCn1nnc2ccccc2c1=O	-12%	6%	-2%	2%	-3%	nt
CC1CCC/C(=C(\C#N)c2nc(-c3cc4ccccc4oc3=O)cs2)C1 (configuration not stated)	2%	3%	5%	8%	0%	nt
CC[n+]1ccc(/C=C/c2ccc(N(C)C)cc2)c2ccccc21	35µM*	40µM*	6%	10%	-28%	48*
Fc1ccc(NC(=S)Nc2ccc3nccnc3c2)cc1	i	?	7%	-4%	-13%	nt
COc1cccc(NC(=O)Cn2c(=O)ccc3cc(S(=O)(=O)N4CCC(C)CC4)ccc32)c1	nt	-4%	5%	nt	-3%	nt
COc1cc([C@@H]2c3cc4c(cc3[C@@H](OC3OC5COC(C)OC5C(O)C3O)[C@H]3COC(=O)[C@H]23)OCO4)cc(OC)c1O (some centres not stated)	-15%	nt	16%	-1%	nt	nt
SMILES	RECQ1 helicase	FEN1 inh-1	TDP1 inh	APEX1 inh	BLM helicase inh	FEN1 inh-2
Cc1ccc(C(=O)Nc2ccc(-c3nc4ccccc4[nH]3)cc2)cc1Br	nt	nt	nt	nt	nt	60*
CNc1c(Cl)cc(C=O)cc1Cl	nt	-2%	nt	nt	nt	nt
CCOc1ccc2nc(NC3=NC(C)(C)C=C(C)N3)nc(C)c2c1	14%	40µM*	3%	-4%	120%	17*
O=C(O)c1cc(O)c2c(c1)[C@@H]([C@H]1c3cc(C(=O)O)cc(O)c3C(=O)c3c(O[C@@H]4O[C@H](CO)[C@@H](O)[C@H](O)[C@H]4O)cccc31)c1cccc(OC3O[C@H](CO)[C@@H](O)[C@H](O)[C@H]3O)c1C2=O (some centres not stated)	nt	?	nt	0.084µM*	nt	30*
Cc1cccc(-n2cnc3cc(C(=O)NC4CCCCCC4)ccc32)c1	nt	3%	10%	nt	-7%	nt
O=C(N/N=C1/C[C@@H](O)[C@@H](O)[C@@H]2[C@@H]3C(=O)N(c4cccc(Oc5ccccc5)c4)C(=O)[C@H]3CC[C@H]12)OCc1ccccc1	i[11.5 µM]	nt	3%[21 µM]	12%[12.4 µM]	-4%[12.4 µM]	nt
CC(=O)Nc1sc2c(c1-c1nc3ccccc3o1)CCN(C(C)C)C2	nt	nt	nt	nt	nt	30*
CN(Cc1cccs1)c1ncnc2ccc(-c3ccc4cnn(C)c4c3)cc12	nt	nt	nt	nt	nt	34*
Cc1cc2c(cc1Cl)C(c1ccc3c(c1)OCO3)CC(=O)O2 (configuration not stated)	i	nt	2%	-1%	-1%[75.6 µM]	nt
CCc1c(C)sc2c1CCN(Cc1ccccc1)C2c1ccccc1 (configuration not stated)	nt	7%	-1%	nt	3%	nt
CCCCC(=O)Nc1sc2c(c1-c1nc3ccccc3s1)CCN(C(C)C)C2	nt	nt	nt	nt	nt	34*
OC1(c2ccc(Cl)c(C(F)(F)F)c2)CCN(CCCC(c2ccc(F)cc2)c2ccc(F)cc2)CC1	-28%	nt	10%	-6%	-3%	nt
CCOc1ccc2nc(NC3=NC(c4ccc(OC)cc4)CC(=O)N3)nc(C)c2c1 (configuration not stated)	-39%	79µM*	6%	?	-14%	76*
C[Si](C)(C)C#Cc1ccccc1NC(=S)Nc1ccccc1	-1%	nt	13%	5%	-11%	nt
CCn1cc(CCC(=O)O)c(C)n1	-12%	1%	8%	1%	4%	nt
[O-][n+]1c2c(nn1-c1ccccc1)/C(=N/O)CCC2	i	-3%	0%	2%	-1%	nt
COc1ccc(S(=O)(=O)N2CCN(C(=O)c3ccc([N+](=O)[O-])o3)CC2)cc1	nt	0%	45µM*	-4%[12.4 µM]	-8%	76*
CC(=O)Nc1sc2c(c1-c1nc3ccccc3s1)CCOC2	nt	nt	nt	nt	nt	?
OC(C[n+]1c(Cl)ccc2ccccc21)c1ccccc1 (configuration not stated)	nt	13%	nt	nt	nt	nt
CC(=O)Nc1sc2c(c1-c1nc3ccccc3s1)CCCN(C(C)C)C2	nt	nt	nt	nt	nt	7.6*
